Laboratory results from PubChem BioAssay (EPA / NIEHS).
Results filed as inconclusive are left out. Some compounds were tested as several samples or in several runs, with calls that do not always agree. The source made the active and inactive calls. How the source made its calls: active means hit-call score of the fitted dose curve at least 0.9, where 1 is the maximum; inconclusive means response in the unintended direction; inactive means score below 0.9.

The compounds below were run against Ratio of Nucleoli Translocation and Cytoplasm, AR (gene 367) (UniProt P10275) (assay: UPITT_HCI_U2OS_AR_TIF2_Nucleoli_Cytoplasm_Ratio_Agonist: University of Pittsburgh U2OS Androgen Receptor-Transcriptional Intermediary Factor 2 (AR-TIF2) Agonism High Content Imaging Assay for Ratio of Nucleoli Translocation and Cytoplasm (AID 2284000);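 further: hits raise the red nucleolar to cytoplasm ratio above vehicle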).
Ratio of Nucleoli Translocation and Cytoplasm, AR (gene 367), sequence (P10275 whole entry, looked up, the tested form may be a part): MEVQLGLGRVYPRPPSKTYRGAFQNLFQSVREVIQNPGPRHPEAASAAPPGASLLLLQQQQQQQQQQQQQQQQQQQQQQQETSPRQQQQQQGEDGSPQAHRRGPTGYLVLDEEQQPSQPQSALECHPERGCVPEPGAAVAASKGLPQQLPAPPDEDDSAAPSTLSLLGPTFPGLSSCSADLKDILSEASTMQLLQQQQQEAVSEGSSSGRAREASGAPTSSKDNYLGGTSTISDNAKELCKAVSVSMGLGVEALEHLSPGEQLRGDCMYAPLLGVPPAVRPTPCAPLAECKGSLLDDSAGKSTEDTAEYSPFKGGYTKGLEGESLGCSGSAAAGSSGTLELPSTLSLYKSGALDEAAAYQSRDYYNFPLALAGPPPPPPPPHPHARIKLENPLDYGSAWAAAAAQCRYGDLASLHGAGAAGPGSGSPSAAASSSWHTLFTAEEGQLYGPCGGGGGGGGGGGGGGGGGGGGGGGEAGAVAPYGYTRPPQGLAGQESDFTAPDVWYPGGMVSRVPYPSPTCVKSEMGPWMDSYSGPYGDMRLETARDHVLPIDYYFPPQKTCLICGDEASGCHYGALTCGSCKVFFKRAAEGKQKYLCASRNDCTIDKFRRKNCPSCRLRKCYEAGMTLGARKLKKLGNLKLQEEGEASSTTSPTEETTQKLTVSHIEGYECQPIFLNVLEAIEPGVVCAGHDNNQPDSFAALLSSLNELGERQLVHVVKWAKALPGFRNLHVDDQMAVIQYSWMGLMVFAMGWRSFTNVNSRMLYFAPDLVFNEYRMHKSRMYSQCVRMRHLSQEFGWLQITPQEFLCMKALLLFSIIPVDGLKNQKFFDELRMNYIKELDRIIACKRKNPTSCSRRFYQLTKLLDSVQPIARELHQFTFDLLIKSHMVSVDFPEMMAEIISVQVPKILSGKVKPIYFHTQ
From the text: UPITT_AR_TIF2_PPIB is a cell-based, high-content imaging assay that uses U2OS, a human osteosarcoma cell line, expressing a human androgen receptor fused to red fluorescent protein and the coactivator TIF2 fused to green fluorescent protein. UPITT_HCI_U2OS_AR_TIF2_Nucleoli_Cytoplasm_Ratio_Agonist is one of four assay components measured from the UPITT_AR_TIF2_PPIB assay. It is designed to make measurements of the ratio of red fluorescence localized in the nucleolar region of the cell nucleus to red fluorescence localized in the cytoplasm as detected with high-content fluorescent imaging.Data from the assay component UPITT_HCI_U2OS_AR_TIF2_Nucleoli_Cytoplasm_Ratio_Agonist was analyzed into 1 assay endpoint. This assay endpoint, UPITT_HCI_U2OS_AR_TIF2_Nucleoli_Cytoplasm_Ratio_Agonist, was analyzed in the positive analysis fitting direction relative to DMSO as the baseline of activity. Using a type of binding reporter, measures of receptor for gain-of-signal activity can be used to understand the binding at the pathway-level as it relates to the gene AR.
Daughter plates containing 2 uL of 10 mM compounds in DMSO were prepared and replicated from the 384-well Library of Pharmacologically Active Compounds (LOPAC) master plates using the Bravo outfitted with a 384-well transfer head. Aluminum adhesive plate seals were applied with an Abgene Seal-IT 100 (Rochester, NY) plate sealer, and the plates were stored at -20 C in a Matrical MatriMinistore (Spokane, WA) automated compound storage and retrieval system. For screening, LOPAC daughter plates were withdrawn from -20C storage, thawed to ambient temperature, centrifuged 1-2 min at 50 g, and the plate seals were removed before the transfer of 98 uL of serum-free tissue culture medium (SFM) into wells using the BioTek Microflo liquid handler (BioTek, Winooski, VT) to generate a 200 uM intermediate stock concentration of library compounds (2.0% DMSO). The diluted compounds were mixed by repeated aspiration and dispensation using a 384-well P30 dispensing head on the Evolution P3 (EP3) liquid handling platform (PerkinElmer, Waltham, MA) and then 5 uL of diluted compounds was transferred to the wells of assay plates. In the LOPAC screen, compounds were individually tested at a final concentration of 20 uM (0.2% DMSO). After the diluted compounds had been transferred from the daughter plates to the primary HCS assay plates, aluminum adhesive plate seals were applied and the diluted daughter plates were stored frozen at -20C. To confirm active compounds identified in the primary screen, we withdrew the LOPAC daughter plates containing the 200 uM intermediate concentration of library compounds (2.0% DMSO) from -20C storage, thawed them to ambient temperature, centrifuged them for 1-2 min at 50 g, and removed the plate seals. A work list was generated to direct the Multiprobe Janus liquid handling platform (PerkinElmer) to cherry pick 75 uL from the wells of the diluted daughter plates that were flagged active in the primary screen and to reformat these into a 384-well plate hit confirmation daughter plate. Five microliters of primary HCS active compounds was then transferred into triplicate wells of assay plates using a 384-well P30 dispensing head on the Evolution P3 (EP3) liquid handling platform (PerkinElmer). […] Daughter plates containing 2 uL of the serially diluted compounds in DMSO were prepared and replicated from the 384-well serial dilution master plates using the Bravo outfitted with a 384-well transfer head. Aluminum adhesive plate seals were applied and plates were stored at -20C. For testing in the bioassays, daughter plates were withdrawn from -20C storage, thawed to ambient temperature, centrifuged for 1-2 min at 50 g, and the plate seals were removed before the transfer of 38 uL of SFM into wells using the BioTek Microflo liquid handler (BioTek) to generate an intermediate stock concentration of library compounds ranging from 1.95 to 500 uM (5.0% DMSO). […]

Compound	outcome	AC50
O=CNC(N1CCN(C(NC=O)C(Cl)(Cl)Cl)CC1)C(Cl)(Cl)Cl (stereo unspecified)	inactive	–
Clc1c(Cl)c(Cl)c2c(c1Cl)Oc1c(Cl)c(Cl)c(Cl)c(Cl)c1O2	inactive	–
C[n+]1ccc(-c2cc[n+](C)cc2)cc1	inactive	–
O=C(NCNC(=O)NC1C(=O)NC(=O)N1CO)NC1C(=O)NC(=O)N1CO (stereo unspecified)	inactive	–
O=c1[nH]c2c(c(=O)n1C1CCCCC1)CCC2	inactive	–
ClC1=C(Cl)[C@]2(Cl)[C@H]3[C@H]([C@H](Cl)C(Cl)[C@@H]3Cl)[C@@]1(Cl)C2(Cl)Cl (stereo partly specified)	inactive	–
c1ccc2cc3c(cc2c1)-c1cccc2cccc-3c12	inactive	–
CN(C)N	inactive	–
CNC(=O)Oc1cc(C)c(SC)c(C)c1	inactive	71.1 µM (active)
Cc1ccc(C)c2ccccc12	inactive	–
CCCCC(CC)COC(=O)c1cc(Br)c(Br)c(Br)c1Br (stereo unspecified)	inactive	–
O=S1OC[C@@H]2[C@H](CO1)[C@]1(Cl)C(Cl)=C(Cl)[C@]2(Cl)C1(Cl)Cl (stereo partly specified)	inactive	–
COP(=S)(OC)SCC(=O)N(C)C=O	inactive	–
C=COCCCl	inactive	–
c1ccc2c(c1)CCCC2	inactive	–
